# Compound activity from PubChem BioAssay.
# Most compounds without a hit are left out; they make up all but 3% or so of the library.
# C8 TRAIL sens = caspase-8 TRAIL sensitization | NB7+C8 cells + TRAIL, ATPlite viability luminescence | inhibition (viability loss, TRAIL sensitization), % at 10 µM | hit rate 1% among 360,000;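 active = compounds causing at least 50% loss of cell viability in the single-dose screen, relative to plate controls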
# SENP6 inh = SENP6 protease inhibition | Recombinant SENP6 catalytic domain, aminoluciferin luminescence | inhibition, % at 10 µM | hit rate 1.8% among 330,000;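 active = inhibition above about 50% at the single tested dose, limit read from the data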;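 also: plate controls were DMSO wells with enzyme for no effect and DMSO wells lacking enzyme for full effect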
# Target sequence (Q9GZR1 628-1112 limits assumed): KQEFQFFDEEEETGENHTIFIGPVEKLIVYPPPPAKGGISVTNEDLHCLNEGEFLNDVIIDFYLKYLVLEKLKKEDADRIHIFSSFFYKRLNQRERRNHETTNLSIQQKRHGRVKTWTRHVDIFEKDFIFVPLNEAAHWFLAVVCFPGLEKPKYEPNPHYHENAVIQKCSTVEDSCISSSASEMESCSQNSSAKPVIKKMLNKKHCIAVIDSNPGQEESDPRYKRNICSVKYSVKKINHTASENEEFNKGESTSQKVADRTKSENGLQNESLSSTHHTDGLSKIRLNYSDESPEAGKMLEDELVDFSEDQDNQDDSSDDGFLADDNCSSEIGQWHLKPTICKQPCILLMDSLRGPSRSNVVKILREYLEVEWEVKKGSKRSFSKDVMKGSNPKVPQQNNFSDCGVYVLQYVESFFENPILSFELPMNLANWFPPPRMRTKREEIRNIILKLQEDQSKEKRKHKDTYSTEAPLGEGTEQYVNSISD
# SENP7 inh = blocks the human protease SENP7. Q9BQF6. recombinant SENP7, Z-RLRGG-aminoluciferin luminescence, 40 min. inhibition, % at 5 µM. hit rate 1.5% among 330,000. AID 434973;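 active = inhibition above about 50% at the single test dose, limit read from the data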;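 also: plate controls were DMSO with enzyme for no effect and no enzyme buffer wells for full effect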
# SENP8 block-1 = inhibitors of human SENP8 protease. inhibition, % at 10 µM. AID 2540. hit rate 1.2% among 330,000. purified SENP8, Z-RLRGG-aminoluciferin cleavage, luminescence; in the data active = inhibition above about 50%
# SENP8 block-2 = inhibitors of human SENP8 protease. Q96LD8. recombinant SENP8, Nedd8 substrate fluorescence. inhibition, % at 20 µM. hit rate 0.64% among 360,000; in the data active = inhibition mostly above about 40%, no sharp cut-off; inactive = mostly below about 27%
# PPC-1+TRAIL kill = PPC-1 cancer cell killing with TRAIL present; cell killing (% activity), % at 4 µM or 5 µM; PPC-1 cells + TRAIL, ATPLite viability luminescence; hit rate 0.41% among 220,000;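 active = cell killing above 50% in the first pass at 4 µM, then a duplicate retest at 5 µM averaging 50% or more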;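 also: plate controls were cells with TRAIL plus DMSO for no effect and medium-only wells lacking cells for full effect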
# SENP8 conf = confirmation of human SENP8 protease inhibitors; Recombinant SENP8, Z-RLRGG-aminoluciferin luminescence, 60 min; hit rate 40% among 6,200; AID 488912; shares compounds with SENP7 inh; inhibition, % at 12.5 µM;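 active = mean inhibition across replicates above about 50%, limit read from the data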
# SENP6 confirm = human SENP6 inhibition, confirmed. shares compounds with SENP7 inh. recombinant SENP6, Z-RLRGG-aminoluciferin luminescence. inhibition, % at 12.5 µM. hit rate 58% among 6,200
# SENP7 conf = confirmation of human SENP7 protease inhibitors. shares compounds with SENP7 inh. recombinant SENP7, Z-RLRGG-aminoluciferin luminescence, 40 min. inhibition, % at 12.5 µM. hit rate 69% among 6,200. AID 488917
# Casp3 select = inhibits human caspase-3 in SENP selectivity test. shares compounds with SENP7 inh. purified caspase-3, Z-DEVD-aminoluciferin luminescence, 60 min. inhibition, % at 12.5 µM. hit rate 60% among 6,200;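 active = mean inhibition above about 50%, limit read from the data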;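 also: plate controls were enzyme with DMSO for no effect and wells without caspase-3 for full effect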
# Luc interf = interferes with luciferase luminescence in SENP counter-screen; shares compounds with SENP7 inh; Pre-incubated SENP8/Z-RLRGG-aminoluciferin, luciferase luminescence interference; inhibition, % at 12.5 µM; hit rate 39% among 6,200; AID 488919;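 active = mean inhibition above about 50% when retested at one dose, limit read from the data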;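 also: plate controls were DMSO wells with completed reaction for no effect and substrate without enzyme for full effect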
# Starred values were filed as active, the others as inactive; x = not tested or not shown.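 The calls were made as follows, unless noted: active = mean inhibition above about 50% in the one-dose retest (limit read from the data); inactive = the rest.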
SMILES,C8 TRAIL sens,SENP6 inh,SENP7 inh,SENP8 block-1,SENP8 block-2,PPC-1+TRAIL kill,SENP8 conf,SENP6 confirm,SENP7 conf,Casp3 select,Luc interf
CCOC(=O)C1CCN(Cc2ccccn2)CC1,x,10,1,4,x,x,x,x,x,x,x
CC(=O)c1ccc(NC2=C(N3CCOCC3)C(=O)c3ccccc3C2=O)cc1,16,53*,9,29,59*,-6,21,56*,37,9,2
O=C(Nc1ccccn1)c1ccc(Br)s1,15,67*,65*,38,8,x,66*,63*,88*,76*,67*
Cc1ccc(/C(N)=N/OC(=O)CCC2CCCCC2)cc1,2,-13,1,-9,8,11,x,x,x,x,x
COc1cc2c(cc1OC)C(c1cc(OC)c(OC)cc1[N+](=O)[O-])N(C(C)=O)CC2 (stereo unspecified),-24,-19,-2,6,13,x,x,x,x,x,x
O=C(Nc1nc2ccccc2s1)c1ccc(Cl)s1,40,77*,82*,67*,-289,35,14,50,51*,41,17
CCOc1cc(/C=C/c2cc(C(=O)O)c3ccccc3n2)ccc1O,37,5,-11,-6,-425,22,x,x,x,x,x
O=C(O)c1cc(N/N=C/c2ccc(OCc3ccccc3)cc2)ccc1Cl,-20,56*,30,72*,-8,22,60*,54*,74*,15,69*
CN(CCO)c1cccc2c1S(=O)(=O)N[C@H](Cc1ccccc1)CO2,3,x,x,x,7,x,x,x,x,x,x
Cc1cc(C(=O)COc2cccc3cccnc23)c(C)n1C,-8,79*,29,13,-127,19,8,7,7,10,9
CN(Cc1ccccc1)c1nc(-c2ccc([N+](=O)[O-])cc2)nc2ccccc12,19,-3,-4,-4,8,15,x,x,x,x,x
CCC1=C(CC2NCCc3ccccc32)CC2c3cc(OC)c(OC)cc3CCN2C1 (stereo unspecified),23,x,x,x,-235,x,x,x,x,x,x
O=C(O)c1ccc(-c2nnc(-c3cccc(Br)c3)o2)cc1,-9,93*,-6,-8,7,x,89*,90*,93*,98*,19
Cc1occc1C(=O)N/N=C/C=C/c1ccccc1,-4,58*,55*,43,22,6,70*,68*,91*,86*,70*
N#C/C(=C(/O)c1cccc(F)c1)c1nc2ccccc2s1,-3,91*,56*,77*,2,-12,58*,59*,72*,77*,35
O=C(OCc1nc2ccccc2s1)c1cnccn1,-1,-20,6,-1,-5,21,x,x,x,x,x
COc1ccc(N=Nc2c(C)[nH][nH]c2=O)cc1,4,69*,64*,36,31,20,50*,52*,84*,80*,53*
CC(=O)Nc1ccc(NS(=O)(=O)c2ccccc2)c2ccccc12,-14,-1,5,-2,19,x,x,x,x,x,x
Cn1cc(Cl)c(C(=O)Nc2nc3ccc(Cl)cc3s2)n1,20,68*,95*,48,-18,32,28,44,67*,55*,8
O=C(COc1coc(CN2CCCc3ccccc32)cc1=O)Nc1ccc([N+](=O)[O-])cc1,31,2,-2,2,-64,x,x,x,x,x,x
Cc1cccc(/C(N)=N/OC(=O)c2ccncc2)c1,18,89*,92*,75*,17,x,79*,84*,96*,92*,80*
Cc1ccc(-n2nc3c(c2NC(=O)CC(C)C)CS(=O)C3)cc1 (stereo unspecified),-18,-2,-2,7,5,x,x,x,x,x,x
NC(=O)c1ccccc1OCC(=O)Nc1ccc(Cl)c(Cl)c1,6,52*,27,18,13,-30,15,21,64*,24,11
COc1ccc2c(=O)c(-c3ccc4c(c3)OCO4)coc2c1,57*,88*,96*,84*,15,40,56*,87*,64*,77*,16
O=C(CN1C(=O)CCOc2ccccc21)Nc1ccc(Cl)c(S(=O)(=O)N2CCOCC2)c1,-27,10,3,4,6,x,x,x,x,x,x
SMILES,C8 TRAIL sens,SENP6 inh,SENP7 inh,SENP8 block-1,SENP8 block-2,PPC-1+TRAIL kill,SENP8 conf,SENP6 confirm,SENP7 conf,Casp3 select,Luc interf
Cc1cc(NC(=O)CN2C(=O)NC3(CCCCC3)C2=O)ccc1N1CCCC1,6,-4,3,-3,5,x,x,x,x,x,x
Cc1ccc(NC(=O)Nc2cccs2)nc1,8,-13,-10,-20,19,20,x,x,x,x,x
COc1ccccc1Oc1ccc(N/C=C/C(=O)c2ccco2)cc1,33,85*,57*,55*,-197,24,88*,89*,100*,81*,76*
Clc1ccc(-c2nnc(N3CCCC3)nn2)cc1,10,68*,-5,2,13,-10,38,41,58*,55*,10
CCOc1ccc(NC(=O)/C(C#N)=C\c2ccc(N3CCCC3)c(C)c2)cc1,18,x,x,x,-6,x,x,x,x,x,x
O=C(Nc1nc(=O)[nH]s1)c1ccccc1,-3,-11,2,-2,12,10,x,x,x,x,x
COc1ccc(-c2cc(CCC(=O)N3CCN(c4cc(C)ccc4C)CC3)[nH]n2)cc1,-12,x,6,x,15,x,x,x,x,x,x
CNC(=O)N(O)C1N(/N=C/c2ccc(N(C)C)cc2)C(=S)SC1(C)C (stereo unspecified),5,-11,-2,-7,-91,x,x,x,x,x,x
O=C(COC(=O)c1ccc([N+](=O)[O-])s1)NCc1ccc(F)cc1,9,76*,52*,67*,30,0,5,85*,42,26,-2
Cc1nn(C)c(=O)n1-c1ccc(OCc2ccccc2)cc1,-2,74*,76*,41,20,1,55*,56*,86*,90*,69*
O=C(Cc1ccccc1[N+](=O)[O-])NCC1(c2cccc3c2OCO3)OCCO1,-9,x,x,x,13,x,x,x,x,x,x
Cc1cc(C)nc(SCc2ccc(Br)cc2)n1,-16,-23,60*,-13,0,x,-22,-12,3,0,2
CCOc1ccc(N=Nc2c(N)[nH][nH]c2=O)cc1,20,76*,72*,65*,26,19,57*,61*,90*,88*,44
COc1ccc(Cl)cc1NC(=O)CN(C)C(=O)c1cc2c(s1)CCCC2,4,-1,-7,-3,-2,x,x,x,x,x,x
